Screening results from PubChem BioAssay.
PLK1 PBD block = inhibitors of human PLK1 polo-box domain binding; P53350; Plk1 PBD binding of FITC phosphopeptide, fluorescence polarization; 2.8% of 360,000 active; Potency, µM, inactives show max response, negative = inhibition, actives largely listed as inhibitors; AID 720504; also: series mostly up to about 57 µM; % is scaled to controls: 0 for no effect and ±100 for the full control effect; nearly all actives have a fitted effect of over 65% in size
BAZ2B inh = BAZ2B (human) inhibition. AlphaScreen BAZ2B-H3K14Ac peptide displacement. Q9UIF8. Potency, µM (titrated, usually from 114 µM), without a hit: top-dose activity change, negative = inhibition, usual class: inhibitors. 4.4% of 360,000 active; also: % is scaled to controls: 0 for no effect and ±100 for the full control effect; nearly all actives have a fitted effect of over 60% in size
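In this displacement format the biotinylated H3(5-23) peptide acetylated at Lys14 serves as ligand at 50 nM, with BAZ2B at 50 nM in PBS pH 7.4 containing 0.01% Tween-20. Donor and acceptor beads are 10 ug/mL final.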
Sfp inh = Sfp phosphopantetheinyl transferase inhibition. Potency, µM, for inactives: largest response in the series, negative = inhibition, actives largely listed as inhibitors. 3.5% of 310,000 active. Q9F4F7. AID 1490. Biochemical Sfp PPTase activity, qHTS;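 also: the enzyme is Sfp with the accession as filed and its product quenches rhodamine fluorescence; 0% = enzyme reaction without inhibitor and -100% = no enzyme wells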
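With Hepes-Na pH 7.6 buffer containing 10 mM MgCl2, Sfp (15 nM) modified BHQ-2-YbbR (12.5 uM) using rhodamine-CoA (5 uM). Two reads 30 minutes apart at 525/598 nm yielded each well's rate.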
G9a inh = blocks human histone lysine methyltransferase G9a; Q96KQ7; G9a H3K9 monomethylation, AlphaScreen, 2 h; Potency, µM (doses to about 102 µM), for inactives: at the top dose activity, negative = inhibition, hits mostly inhibitors; 8.8% of 350,000 active; also: % is scaled to controls: 0 for no effect and ±100 for the full control effect; nearly all actives have a fitted effect of over 75% in size
Target sequence (Q96KQ7 913-1193 limits assumed): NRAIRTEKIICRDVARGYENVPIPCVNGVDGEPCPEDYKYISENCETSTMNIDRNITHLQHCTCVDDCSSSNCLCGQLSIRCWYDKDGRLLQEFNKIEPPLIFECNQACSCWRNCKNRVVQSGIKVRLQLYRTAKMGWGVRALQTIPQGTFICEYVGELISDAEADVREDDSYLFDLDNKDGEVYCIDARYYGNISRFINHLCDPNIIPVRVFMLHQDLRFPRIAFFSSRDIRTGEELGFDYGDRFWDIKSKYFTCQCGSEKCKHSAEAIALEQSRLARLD
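G9a (20 nM) was preincubated 15 min with compound, then reacted 2 h at room temperature with 500 nM biotin-H3K9 peptide and 20 µM SAM. Monomethyl-H3K9 detected by AlphaScreen using anti-H3K9me1 antibody.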
JMJD2A Tudor inh = JMJD2A Tudor domain (human) inhibition | O75164 | AlphaScreen JMJD2A-Tudor / H3K4me3 peptide binding | Potency, µM (doses to about 114 µM), inactives show at the top dose activity change, negative = inhibition, actives largely listed as inhibitors | 4.4% of 390,000 active | AID 504339; also: % is scaled to controls: 0 for no effect and ±100 for the full control effect; nearly all actives have a fitted effect of over 50% in size
HP1b chromo inh = HP1-beta chromodomain-methylated histone interaction inhibition | P83916 | AlphaScreen HP1-beta / biotin-H3K9me3 peptide binding | Potency, µM (doses to about 114 µM), without a hit: at the top dose activity change, negative = inhibition, most hits filed as inhibitors | 0.56% of 390,000 active | AID 540317; also: nearly all actives have a fitted effect of over 70% in size
Target sequence (P83916 whole entry, looked up): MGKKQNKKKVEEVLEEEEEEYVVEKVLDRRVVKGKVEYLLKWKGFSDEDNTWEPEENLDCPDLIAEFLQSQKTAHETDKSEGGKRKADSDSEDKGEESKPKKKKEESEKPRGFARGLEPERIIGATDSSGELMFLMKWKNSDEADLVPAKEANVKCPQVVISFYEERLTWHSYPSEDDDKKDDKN
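AlphaScreen: HP1-beta (50 nM) preformed 30 min with biotin-H3(1-18)K9me3 peptide (50 nM) in PBS pH 7.4, 0.01% Tween-20. Compound added for 30 min at RT, then streptavidin donor/nickel chelate acceptor beads (10 ug/mL) for 30 min.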
* marks the source's active call; other numbers are inactive results; ? = inconclusive; · = not tested or not shown; [ ] = dose if it differs, or a comment. Compounds with a hit are over-represented: about 12% of the library has one in this group of screens. Calls follow the shape of the dose curve; as a rule, active = well fitted curve in the direction sought with a large enough effect; inconclusive = small, poorly fitted or top-dose-only effect, or another doubt; inactive = no such curve, though single readings can be large; an effect the other way counts as inactive or inconclusive. Potency is read from the fitted curve at half-maximal effect.

SMILES	PLK1 PBD block	BAZ2B inh	Sfp inh	G9a inh	JMJD2A Tudor inh	HP1b chromo inh
COCc1nnc(NC(=O)c2ccc(S(=O)(=O)N(C)c3ccccc3)cc2)o1	-15%	?	17%	-10%[59 µM]	79µM*	53%
CCn1cnc2cc(NCc3ccc(N(C)C)cc3)ccc21	-6%	10µM*	-5%	11µM*	10µM*	32µM*
COC(=O)N1[C@H](C)C=C[C@]1(Cc1ccccc1)C(=O)NCc1ccc(N(C)C)cc1	·	·	-1%	·	·	·
COc1ccc(N2CCN(C(CNS(=O)(=O)c3ccc(OC)c(C)c3)c3ccco3)CC2)cc1 (centres undefined)	·	25µM*	·	7.9µM*	25µM*	?
CS/C(=N\S(=O)(=O)c1cccs1)NC(=O)CSc1nc2ccccc2s1	11µM*	?	?	?	?	40%
COc1ccc(CNC(=O)Cn2c(=O)n3nc(-c4cccc(F)c4)nc3c3ccccc32)cc1OC	·	1%	·	-19%[59 µM]	-7%	22%
O=C(c1ccc(-n2cccn2)cc1)N1CCc2c([nH]c3ccccc23)C1c1ccccn1 (centres undefined)	-13%	?	-9%	?	?	10%
COc1ccccc1N1CC=C(c2cccc([N+](=O)[O-])c2)NC1=O	-8%	-20%	-11%	40µM*	-14%	35%
CC(C)Nc1ccc(-c2nc(-c3ccncc3)no2)cc1[N+](=O)[O-]	·	-20%	·	-14%[59 µM]	-13%	22%
Cc1ccsc1C1NC(=O)c2ccccc2N1 (centres undefined)	-11%	-11%	5%	?	-17%	27%
CCCCN(C)C(=O)Cc1c(OC)ccc2cc(Br)ccc12	24µM*	-3%	1%	32µM*	25µM*	?
O=C(N/N=C/c1cccc([N+](=O)[O-])c1)C1COc2ccccc2O1 (centres undefined)	-30%	10%	-2%	-37%	0%[11.4 µM]	25%
Cc1nn(C)cc1C(=O)Nc1cc(Oc2ccc(Cl)cc2)cc([N+](=O)[O-])c1	27µM*	2%	1%	-7%[59 µM]	?	?
CC1(C)OC(=O)C2(Cc3c(F)cccc3N3CCCC32)C(=O)O1 (centres undefined)	·	·	·	·	-24%	34%
Cc1nc2n(c(=O)c1CCN1CCC(c3noc4cc(F)ccc34)CC1)CCCC2O (centres undefined)	·	·	·	30µM*	·	·
O=C(CCNc1ccccc1)c1cccc([N+](=O)[O-])c1	?	?	-16%	18µM*	?	0%
CC1=NOC(=O)/C1=C/c1ccc(O)c(Cl)c1	?	50µM*	-35%	50µM*	-17%	10%
CS(=O)(=O)N(Cc1ccco1)CC(O)Cn1c2ccccc2c2ccccc21 (centres undefined)	-3%	?	7%	14µM*	?	-18%
O=C(c1ccc([N+](=O)[O-])cc1[N+](=O)[O-])n1cnc2ccccc21	-2%	-4%	79µM*	?	-22%	27%
CC(=O)Nc1ccc(S(=O)(=O)NC(C)C(=O)NC(C)c2ccccc2)cc1 (centres undefined)	12µM*	-2%	4%	?	-11%	39%
COc1ccc(NC(=O)c2noc3c2CSc2ccccc2-3)cc1Cl	·	0%	·	-34%[59 µM]	5%	39%
CN(C)CCCn1c(=O)n(CCc2ccccc2)c(=O)c2c3c(sc21)CCCCC3	-10%	?	10%	-79%	56µM*	-14%
CCC(C)(C)C1CCC(=NNS(=O)(=O)c2ccc(C)c([N+](=O)[O-])c2)CC1 (centres undefined)	-21%	-29%	3%	13µM*	2%[57.1 µM]	39%
NS(=O)(=O)c1ccc(NC(=O)NC2CCCCC2)cc1	1%	5%	-6%	1%	-8%	40%
COc1ccc2c(c1)-c1nc(NC(=O)c3cccc(Br)c3)sc1CC2	·	-10%	·	?	-30%	43%
CCOC(=O)CCC(NC(=O)CC(=O)NC(CCC(=O)OCC)C(=O)OCC)C(=O)OCC (centres undefined)	2%	-28%	4%	71µM*	2%	46%
